# Measurements: PubChem BioAssay (EPA / NIEHS)
# Calls of active or inactive are those of the source. Rule for the calls: active = hit-call score of the fitted dose curve at least 0.9, where 1 is the maximum; inactive = score below 0.9.
# Read-out: Interleukin-1 alpha (IL1a), IL1A (gene 3552)
# Assay: BSK_LPS_IL1a: BioMAP Diversity Plus: LPS Assay for Interleukin-1 alpha (IL1a) Biomarker Activity (AID 2283080)
# Conditions: primary human HUVEC with PBMC; actives raise or lower the signal
# Protocol: BSK_LPS is a cell-based, multiplexed-readout assay that uses umbilical vein endothelium and peripheral blood mononuclear cells, a human vascular primary cell co-culture, with measurements taken at 24 hours after chemical dosing in a 96-well plate.BSK_LPS_IL1a is an assay component measured in the BSK_LPS assay. It measures IL-a antibody related to regulation of gene expression using ELISA technology.Data from the assay component BSK_LPS_IL1a was analyzed into 1 assay endpoint. This assay endpoint, BSK_LPS_IL1a, was analyzed with bidirectional fitting relative to DMSO as the negative control and baseline of activity. Using a type of binding reporter, gain or loss-of-signal activity can be used to understand changes in the signaling as they relate to the gene IL1A. Furthermore, this assay endpoint can be referred to as a primary readout, because this assay has produced multiple assay endpoints where this one serves a signaling function. To generalize the intended target to other relatable targets, this assay endpoint is annotated to the cytokine intended target family, where the subfamily is interleukins.
# The levels of cell surface (or secreted, indicated by the prefix "s") biomarker endpoints were measured by ELISA. Overt cytotoxicity to cells in confluent adherent cultures (all systems other than the BT system) was assessed by measuring total protein levels using sulforhodamine B (SRB) staining in parallel cultures at the time of biomarker measurements, indicated as SRB endpoints. For proliferation assays for adherent cell types, individual cell types are cultured at sub-confluence and relative cell numbers quantified by SRB staining at time points optimized for each system (48 h: 3C and CASM3C systems; 72 h: BT and HDF3CGF systems; 96 h: SAg system). SRB was performed by staining cells with 0.1% SRB after fixation with 10% TCA and reading wells at 560 nm.Viability and proliferation of PBMC (T cells) was quantified by Alamar Blue reduction for the SAg and BT systems. For PBMC viability (referred to as PBMC Cytotoxicity within the assay endpoint names), cells were plated (75,000/well in a 96-well plate) and then chemical samples added for 1 h before addition of activators, SEB and TSST-1 (20 ng/mL final concentration each). Cells were incubated for 90 h. Then, Alamar Blue (20 uL/well) (Invitrogen, Cat DAL1100) was added for 6 h, and the plates were read with a fluorescence microplate reader at 546/580 nm (excitation/emission). For PBMC proliferation, cells were plated and activated as above but incubated for only 16 h prior to addition of Alamar Blue. Plates were read after 6 h.
Structure (SMILES),outcome,AC50
NC(=O)N1c2ccccc2C=Cc2ccccc21,inactive,
O=C(NO)C1(NS(=O)(=O)c2ccc(Oc3ccc(F)cc3)cc2)CCOCC1,inactive,
CCCCCCCC1CCC(=O)O1 (stereo not given),inactive,
CCCCCCCC/C=C\CCCCCCCC(=O)OC[C@@H](O)[C@H]1OC[C@H](O)[C@H]1O,inactive,
CCn1nc(C)c2c1C(=O)NCC(c1ccc(O)cc1)=N2,inactive,
CCCCCCCCCCCCCCO,,30.2 µM (active)
O=C(Cl)C(F)(F)C(F)(F)C(F)(F)C(=O)Cl,inactive,
CCCCCCCCCCCCCCCCOS(=O)(=O)O,inactive,
O=S1(=O)CCCO1,inactive,
OCC(CO)(CO)CO,inactive,
O=C(O)[C@H](O)[C@@H](O)C(=O)O,inactive,
OCc1ccccc1,inactive,
c1ccc2c(c1)-c1cccc3c1c-2cc1ccccc13,inactive,
FC(F)(F)C(F)(F)C(F)(F)C(F)(F)C(F)(F)C(F)(F)I,inactive,
Cc1cccc(O)c1C,inactive,
CCCCCCCCN(C)C,inactive,
CC(=O)c1ccccc1,inactive,
O=c1[nH]cnc2c1ncn2[C@H]1CC[C@@H](CO)O1,inactive,
Nc1ccn([C@@H]2O[C@H](CO)[C@@H](O)[C@@H]2O)c(=O)n1,inactive,
O=C(O)c1ccc2c(c1)nc(C(=O)NC1CCN(C3CC3)CC1)n2Cc1cc(-c2ccc(Cl)s2)on1,inactive,

Structure (SMILES),outcome,AC50
c1ccc2ncccc2c1,inactive,
OCc1c[nH]c2ccccc12,inactive,
COc1cc2c(c(OC)c1OC)-c1ccc(OC)c(=O)cc1[C@@H](NC(C)=O)CC2,,0.827 µM (active)
CC(C)CCCCCCOC(=O)C1CCCCC1C(=O)OCCCCCCC(C)C (stereo not given),inactive,
OC(CCl)CCl,inactive,
OCCC(F)(F)C(F)(F)C(F)(F)C(F)(F)F,inactive,
OC(Cn1cncn1)(Cn1cncn1)c1ccc(F)cc1F,inactive,
NC(=O)NN=Cc1ccc([N+](=O)[O-])o1,inactive,
O=S(=O)(O)CCC(F)(F)C(F)(F)C(F)(F)C(F)(F)C(F)(F)C(F)(F)F,inactive,
C[C@]12C=CC(=O)C=C1CC[C@H]1[C@@H]3C[C@@H](O)[C@](O)(C(=O)CO)[C@@]3(C)C[C@H](O)[C@@]12F,inactive,
OC(O)(C(F)C(O)(O)C(F)(F)F)C(F)(F)F,inactive,
CCCC(CCC)C(=O)O,inactive,
OC[C@H]1O[C@@](CO)(O[C@H]2O[C@H](CO)[C@@H](O)[C@H](O)[C@H]2O)[C@@H](O)[C@@H]1O,inactive,
CCc1cccc(CC)c1N,inactive,
CC(C)CC(C)O (stereo not given),inactive,
CCCCOC(=O)c1ccccc1,inactive,
Cc1nc(-c2ccccn2)ncc1C(=O)Nn1cc(C)c2cc(F)ccc21,inactive,
NCC(F)(F)C(F)(F)C(F)(F)C(F)(F)F,inactive,
NC(=O)N(O)[C@@H]1COc2cc(OCc3ccccc3)ccc21,inactive,
Cc1ncc([C@@H](CCCCCCc2ccc3c(n2)NCCC3)CC(=O)O)cn1,inactive,
